About 79,000 compounds went through this panel and 15% of them were active in at least one assay; those are over-represented in the sample as a whole. Rule as the data show it: active = growth inhibition above about 70%; inactive = the rest.
Key:
[1] = NCI Yeast Anticancer Drug Screen. Data for the rad50 strain (AID 155);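 also: 0% = growth of vehicle-only cultures of the same strain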; conditions: S. cerevisiae rad50 strain growth inhibition; at 50.0 µM; active compounds read high
In short: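 Yeast carrying a defined DNA repair defect were exposed to test compounds, and growth was compared with vehicle-treated controls to give percent inhibition.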

[2] = NCI Yeast Anticancer Drug Screen. Data for the mec2-1 strain (AID 157); conditions: S. cerevisiae mec2-1 strain, at 50.0 µM, active compounds read high
In short: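 Using mec2-1 yeast: add compound, measure growth, express inhibition versus vehicle-treated cultures.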

[3] = NCI Yeast Anticancer Drug Screen. Data for the sgs1 mgt1 strain (AID 161);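 also: 0% = growth of cultures given vehicle only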; conditions: S. cerevisiae sgs1 mgt1 strain, at 50.0 µM, active compounds read high
In short: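 Compounds are added to genetically altered yeast, and growth is compared with cultures given vehicle alone to give percent inhibition.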

[4] = NCI Yeast Anticancer Drug Screen. Data for the cln2 rad14 strain (AID 165);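 also: 0% = growth equal to vehicle treated cultures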; conditions: S. cerevisiae cln2 rad14 strain, at 50.0 µM, active compounds read high
In short: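 Yeast strain cln2 rad14, bearing defects in cell cycle control and DNA repair, serves as the test system; values reflect growth inhibition compared with vehicle.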

[5] = NCI Yeast Anticancer Drug Screen. Data for the bub3 strain (AID 167); conditions: S. cerevisiae bub3 mutant strain, at 50.0 µM, active compounds read high
In short: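 Compounds were applied to a genetically altered yeast strain carrying a cell-cycle control defect. Growth inhibition was scored against vehicle-treated controls.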

[6] = NCI Yeast Anticancer Drug Screen. Data for the mlh1 rad18 strain (AID 175); conditions: S. cerevisiae mlh1 rad18 strain growth inhibition; at 50.0 µM; active compounds read high
In short: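 Steps: expose repair-defective yeast to compound; measure growth; express inhibition against vehicle-treated controls.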

Measured: growth inhibition

O=C(O)c1ccccc1Oc1ccc([N+](=O)[O-])cc1[N+](=O)[O-]
inactive: [1] 4.3% | [2] 16.8% | [3] 32% | [4] -82% | [5] 26.8% | [6] 20.1%

CCNOCc1ccccc1
inactive: [1] -4.35% | [2] -11.7% | [3] -11% | [4] -18.1% | [5] -0.45% | [6] -9.95%

Cc1ccccc1-n1c(C)nc2cc(NC(N)=S)ccc2c1=O
inactive: [1] -19.1% | [2] -3.05% | [3] 0% | [4] -24.5% | [5] -5.9% | [6] -17.7%

ClC1CC2CC1C1CCCC21 (configuration not stated)
inactive: [1] -2.4% | [2] -3.75% | [3] -16.1% | [4] 7.2% | [5] 4.8% | [6] -7.4%

Cc1ccc(C(CS(=O)(=O)c2ccc(C)cc2)c2ccccc2)cc1 (configuration not stated)
inactive: [1] 0.5% | [2] 6.15% | [3] -7.8% | [4] -20.1% | [5] 1.7% | [6] -19.9%

Cc1ccc(Sc2cc([N+](=O)[O-])cc(Sc3ccc(C)cc3)c2Sc2ccc(C)cc2)cc1
inactive: [1] 22.2% | [2] -24.7% | [3] 10.4% | [4] 5.25% | [5] 1.35% | [6] -11.7%

Nc1nc(-c2ccccc2)nc2nc3[nH]c(=O)[nH]c(=O)c3nc12
inactive: [1] -12.3% | [2] 5.25% | [3] 22.8% | [4] 0.95% | [5] 19.1% | [6] 2.95%

O=C(c1ccc(Cl)cc1)c1nnc(Cl)s1
inactive: [1] -4.7% | [2] 2.2% | [3] -6.7% | [4] -10.8% | [5] 24.8% | [6] 2.3%

S=C(S)N(Cc1ccccc1)Cc1ccccc1
inactive: [1] 33.4% | [2] -3% | [3] 27.2% | [4] -0.7% | [5] 6.6% | [6] 36.5%

O=C(OCCN1CCCCC1)C(c1ccccc1)C1(O)CCSCC1 (configuration not stated)
inactive: [1] 9.6% | [2] 22.9% | [3] 32.6% | [4] 25.9% | [5] 17.9% | [6] 5.15%

COC(=O)C(=O)[C@@H](O)[C@H](O)[C@@H](O)CO
inactive: [1] 29.8% | [2] 23.7% | [3] 25% | [4] 13.1% | [5] 25.7% | [6] 23.6%

Cc1ccc2c(c1)-c1cc(C)ccc1C2
inactive: [1] 29.1% | [2] 19.9% | [3] 16.4% | [4] 15% | [5] 29.4% | [6] -1.35%

CCCC(=O)c1ccc(C)cc1
inactive: [1] -1.2% | [2] -18.8% | [3] -4.2% | [4] 13.5% | [5] 8.65% | [6] 2.65%

CCCC(C)C(O)C(C)C (configuration not stated)
inactive: [1] 1.25% | [2] -19.8% | [3] -5.1% | [4] 3.6% | [5] 8.7% | [6] -18.7%

CCCCCCCCCCCCCCCCCCN(C)CC(COC)OP(=O)([O-])OCC[N+](C)(C)C (configuration not stated)
inactive: [1] 22.6% | [2] 14.3% | [3] 15.1% | [4] -3.45% | [5] 0.25% | [6] 24.9%

CCOC(=O)/C(I)=C/c1cc(OC)c(OC)c(OC)c1
inactive: [1] -2.2% | [2] 15.5% | [3] 4.6% | [4] 13.9% | [5] 28.2% | [6] 19.9%

O=S(=O)(O)CCS(=O)(=O)O
inactive: [1] -15.8% | [2] -19.3% | [3] -3.85% | [4] -51.3% | [5] 1.45% | [6] -45.9%

CC(CN(C)C)C(=O)c1ccccc1C(=O)O (configuration not stated)
inactive: [1] -44.9% | [2] -24.9% | [3] -36% | [4] -35.2% | [5] -2.05% | [6] -16.7%

COc1ccc(CC(C)=C(C#N)C#N)cc1OC
inactive: [1] -10.8% | [2] -2.45% | [3] -8.25% | [4] 11.8% | [5] -0.05% | [6] -17.3%

O=C(CSSCC(=O)Nc1ccccc1O)Nc1ccccc1O
inactive: [1] -11.2% | [2] -8.15% | [3] -11.7% | [4] -24.1% | [5] 27.2% | [6] -4.85%

O=C1C=C(CCC2=CC(=O)c3ccccc3C2=O)C(=O)c2ccccc21
inactive: [1] 4.65% | [2] -23.5% | [3] -26.9% | [4] -10.9% | [5] -26.5% | [6] -28.6%

Nc1ccc(C(=O)Oc2ccc(OC(=O)c3ccccc3)cc2)cc1
inactive: [1] 9.7% | [2] 20.1% | [3] 18.9% | [4] -6.8% | [5] 0.4% | [6] 13.9%

O=C(O)/C1=C/CCC(C(=O)O)CCC1 (configuration not stated)
inactive: [1] -4.15% | [2] -1.95% | [3] -7.35% | [4] -44.6% | [5] -12.5% | [6] 22.9%

COC(=O)Cc1c(-c2[nH]c3ccccc3c2CC(=O)OC)[nH]c2ccccc12
inactive: [1] 13.9% | [2] 7.45% | [3] 6% | [4] -17.4% | [5] 3.85% | [6] -20.8%

CCC1(N=[N+]=[N-])C(=O)c2ccccc2N(c2ccccc2)C1=O (configuration not stated)
inactive: [1] -13.3% | [2] -13% | [3] -18.9% | [4] 2.75% | [5] -0.95% | [6] -19.4%

C=CC(=O)OCCOCCOC
inactive: [1] -21.1% | [2] -15.9% | [3] -2.35% | [4] -5% | [5] -18.6% | [6] -14.4%

CCOC(=O)C1(C#N)C(C#N)(C#N)C1(C)CC (configuration not stated)
inactive: [1] 10.8% | [2] -1.2% | [3] 24.8% | [4] -1.1% | [5] 0.75% | [6] -0.75%

N#C/C(=C/O)c1ccccc1
inactive: [1] 1.65% | [2] 4.4% | [3] -0.75% | [4] 3.1% | [5] 5.6% | [6] -13.7%

CC(N(N=O)c1cccc(Cl)c1)S(=O)(=O)O (configuration not stated)
inactive: [1] 7.25% | [2] 4.8% | [3] -6.45% | [4] 22.6% | [5] 5.55% | [6] -0.4%

Oc1c(Cl)cc(Cl)cc1C1N2CCCCC2C2c3cccn3-c3ccccc3N21 (configuration not stated)
inactive: [1] 22.4% | [2] 5.4% | [3] 18.3% | [4] 14.2% | [5] 21.2% | [6] -30.6%

C/C(CC(O)(C(F)(F)F)C(F)(F)F)=N\N
inactive: [1] -31.9% | [2] -49.8% | [3] -20.4% | [4] -7.6% | [5] -4.5% | [6] -23.4%

COC(=O)C1=C(\N2CCOCC2)CCCC/C=C\1C(=O)OC
inactive: [1] -2.55% | [2] 1.15% | [3] -4.9% | [4] -10.3% | [5] 3.65% | [6] -4.5%

O=C1Sc2ccccc2Cn2cccc21
inactive: [1] -1.7% | [2] 13% | [3] 13.3% | [4] -19.6% | [5] -6.3% | [6] 8.7%

O=C(C(=Cn1c(=O)cc[nH]c1=S)C(=O)c1ccccc1)c1ccccc1
inactive: [1] -14.7% | [2] -19.4% | [3] -27.6% | [4] 2.95% | [5] -15.6% | [6] -9.7%

C1CCCCCc2c(-c3n[nH]c4c3CCCCCCCCCC4)n[nH]c2CCCC1
inactive: [1] -8.1% | [2] -1.45% | [3] -8.2% | [4] 7.9% | [5] 2.75% | [6] 43.8%

COc1ccc2c(C)cc(N/N=C(\C)c3cn(C)n(-c4ccccc4)c3=O)nc2c1
inactive: [1] -2.25% | [2] -7.1% | [3] -5.95% | [4] 13.2% | [5] -1.8% | [6] 1.65%

COC(C)CCOC(=O)c1ccc(C(C)C)cc1 (configuration not stated)
inactive: [1] 6.45% | [2] 8% | [3] 10.2% | [4] -21.7% | [5] 8.75% | [6] 1.65%
